Measurements published in PubChem BioAssay AID493244 (The Scripps Research Institute Molecular Screening Center, 2011).
Where “and” joins values, the source holds several entries; their conditions need not be identical. Identical values can stand only once. In all, about 340,000 compounds went through this assay and about 390 (0.11%) were called active. Shown is part of a subset that was picked to be rich in actives. Unmarked numbers belong to inactive results.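 The calls were made as follows: active = inhibition above the mean inhibition of all tested compounds plus 3 SD (cut at about 17% in these data); inactive = the rest.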

Biological target: Troponin I, cardiac muscle (Homo sapiens) + Troponin T, cardiac muscle (Homo sapiens) + Troponin C, slow skeletal and cardiac muscles (Homo sapiens) (UniProt P19429+P45379+P63316)
Test: cardiac RTF calcium sensitivity inhibitors, primary screen, biochemical, IANBD-TnC fluorescence, EC70 calcium (AID 493244);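 also: assay run at fixed EC70 calcium of 1.6 mM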
Details: IANBD-labeled cardiac RTF, Ca2+ fluorescence; at 7.15 µM; active compounds read high

SMILES	inhibition
Cc1ccc(NC(=O)C(C)OC(=O)C2CC3CCCC(C2)C3=O)cc1S(=O)(=O)N1CCOCC1 (stereo not given)	-1.77%
Cc1nc2cc(S(=O)(=O)C(F)(F)F)ccc2s1	0.85%
CC1(C)C/C(=N/Nc2ccc([N+](=O)[O-])cc2[N+](=O)[O-])C(C)(C)O1	-8.69%
Cc1csc(/N=C/N(C)C)c1C#N	5.98%
Cc1ccc2c(c1)C1C[N+](C)(CC(=O)c3ccccc3)CCC1N2C(=O)c1ccccc1Cl (stereo not given)	-13.7%
CSCC[C@H](NC(=O)N1CCn2c1nc1ccccc12)C(=O)NC1CCCCC1	-6.71%
Cc1ccc(S(=O)(=O)N2CC(O)C[C@H]2C(=O)OCC(=O)Nc2ccc(N3CCOCC3)cc2)cc1C (stereo not given in full)	-9.94%
Cc1ccc(NC(=O)C2CC2)cc1S(=O)(=O)N1CCOCC1	5.9%
CCc1ccc(N2CC(C(=O)Nc3ccc(S(=O)(=O)Nc4nccs4)cc3)CC2=O)cc1 (stereo not given)	10.1%
O=C(C[n+]1cc(-c2ccc(Cl)c(Cl)c2)n2c1CCC2)c1cccs1	0.83%
Cc1ccc(-n2c(=O)c(C#N)cc3c(=O)n4ccccc4nc32)cc1C	-2.12%
CC(NC(=O)COC(=O)C1CCN(S(=O)(=O)c2ccccc2C(F)(F)F)CC1)c1ccccc1 (stereo not given)	-5.89%
CCCN(CCC)CCCNC(=O)CNC(=O)c1nn(-c2ccc(OC)cc2)c(=O)c2ccccc12	1.59%
CC(C)CC(=O)c1c[nH]c(C(=O)NCc2ccccc2)c1	-10.5%
COc1ccc(CCNC(=O)COC(=O)c2ncc(Cl)c(Cl)c2Cl)cc1OC	4.89%
Cn1c(N)cc(=O)n(C)c1=S	1.39%
CCCCC(NC(=O)c1cccc(Br)c1)C(=O)O (stereo not given)	-10.9%
COc1cc(OC)cc(-c2c(-c3ccc(F)cc3)c3cc(-c4ccc5cc[nH]c5c4)ccc3n2C)c1	0.02%
CCCCn1c(N)c(N(CC(C)C)C(=O)CSc2ccc([N+](=O)[O-])cc2)c(=O)[nH]c1=O	-11.5%
CCOC(=O)C(C)Oc1cccc2c(=O)n(CC(=O)NCCc3ccc(OC)c(OC)c3)ccc12 (stereo not given)	-4.75%
C[C@]12c3[nH]c4ccc(Cl)cc4c3CCN1C(=O)[C@@H](CC(=O)NCCCn1ccnc1)C[C@@H]2C(=O)N1CCOCC1	-5.19%
CCCC/S(C)=N/S(=O)(=O)c1ccc(C)cc1 (stereo not given)	-2.27%
CCc1[nH]nc(C(=O)N2CCCC(CO)(Cc3ccc(F)cc3F)C2)c1C (stereo not given)	-5.33%

SMILES	inhibition
Cc1c(CCOC(=O)CC23CC4CC(CC(C)(C4)C2)C3)sc[n+]1Cc1ccc([N+](=O)[O-])cc1	-12.4% and -2.7%
CCOc1ccc(-n2c(SC(C)C(=O)OC)nc3c(c2=O)SCC3)cc1 (stereo not given)	-6.85%
CCCOc1ccc(N2C(=O)CC(N(CCc3ccc(S(N)(=O)=O)cc3)C(C)=O)C2=O)cc1 (stereo not given)	11.4%
NC(=O)C1(Nc2ccc([N+](=O)[O-])cc2)CCCC1	1.13%
COc1ccc(NC(=O)NCc2ccc3c(c2)OCO3)c(OC)c1	-6.62%
CCn1c(SCc2cc(=O)n3ccsc3n2)nc2ccccc21	-0.11%
COC(=O)c1ccc(COC(=O)CNC(=O)c2cccc(OC)c2)o1	-10.2%
O=c1oc2ccc(C#CC3(O)CCCCC3)cc2cc1-n1cc(-c2ccsc2)nn1	3.02%
COc1ccc(CSc2nnnn2-c2ccc(O)cc2)cc1F	-11.7%
Cc1cccc(-c2c(NC(=O)c3ccco3)oc3ccc(Cl)cc3c2=O)c1	-4.74%
Cc1cc(NC(=O)CCC(=O)N(CC(=O)NC2CCCC2)c2ccc(F)cc2)no1	-0.21%
Cc1cc(NC(=O)CCC(=O)N(CC(=O)NCC2CCCO2)c2ccccc2)no1 (stereo not given)	18.5% (active)
COC(C(=O)Nc1ccc(S(=O)(=O)Nc2ccc(C)c(C)c2)cc1)c1ccccc1 (stereo not given)	-0.7%
Cc1ccc(CN2CCNC(=O)C2CC(=O)NCc2csc(C(C)C)n2)cc1 (stereo not given)	-0.36%
CC1CN(S(=O)(=O)c2cccc(C(F)(F)F)c2)CN1C(=O)N1CCOCC1 (stereo not given)	9.08%
Cc1cc(C)cc(N(CC(=O)NC2CCCC2)C(=O)CCC(=O)Nc2cc(C)on2)c1	-4.35%
CCCCCn1c(=O)c(C(=O)OCC)c(Cl)c2ccccc21	2.78%
CCOC(=O)c1nnn2c1nc(N1CCN(c3ccccc3)CC1)c1ccccc12	-5.69%
Cc1ccc(C(=O)OCC(=O)NCc2cc(C)c(O)c(C)c2)cc1S(=O)(=O)N1CCCCC1	0.34%
Cc1ccc(-c2c[n+](=O)c3c(n2[O-])CCC3)cc1	-7.98%
O=C(NCc1ccccc1Cl)C1CCC(CNc2c(N3CCCCC3)c(=O)c2=O)CC1 (stereo not given)	-11.6%
CCN1C(=O)/C(=C2\SC(N3CCCCC3)=NC2=O)c2ccccc21	-0.1%
Cc1ccc2c(c1)N(CC(=O)N1CCCC(C)C1)C(=O)CO2 (stereo not given)	-10.6%

SMILES	inhibition
C/C(=N\NC(=O)COc1ccc(C)cc1[N+](=O)[O-])c1ccc2c(c1)OCCO2	-7.39%
CCc1noc(C)c1C(=O)Oc1ccc(N(C)S(=O)(=O)c2ccc(C)c(C)c2)cc1	0.79%
O=C(O)c1cccc(S(=O)(=O)Nc2ccc(O)cc2Sc2nc3ccccc3s2)c1	20.3% (active)
O=C(N[C@@H]1C/C=C\C[C@@H](CC(=O)N(CCO)Cc2ccccc2)C(=O)N[C@H](Cc2ccccc2)COC1=O)OCC1c2ccccc2-c2ccccc21	-7.62%
Cc1ccc(NC2=C(Cl)C(=O)OC2OC(=O)c2ccccc2C)cc1 (stereo not given)	5.74%
CC1CC(C)CN(C(=O)CSc2ccsc2[N+](=O)[O-])C1 (stereo not given)	-12.4%
COc1ccccc1-c1n[nH]c2c1[C@H](C)CC[C@H]2C(C)C	-2.28%
CC(C)c1cc(C(=O)N/N=C/c2ccoc2)c(O)c(C(C)C)c1	-3.15%
O=C(CN1CCOCC1)Nc1cccc([N+](=O)[O-])c1	-4.8%
CC(=O)C1C(c2ccc(Cl)cc2)c2c(n[nH]c2C)CC1(C)O (stereo not given)	-5.53%
COc1ccc(NC2=CC(=S)NC(C)(C)C2)cc1	-18.1%
CCCCOc1ccc(N(CC(=O)NCC2CCCO2)C(=O)CCC(=O)Nc2cc(C)ccn2)cc1 (stereo not given)	-5.97%
CC(=O)Nc1nc(N(C)C)nc(N(C)C)n1	2.09%
CCNC(=S)NCC	-5.85%
O=S(=O)(Nc1ccc2nc(N3CCOCC3)sc2c1)c1ccccc1	-15.4%
COc1ccc(C(C#N)(CC(=O)O)c2cnccn2)cc1OC (stereo not given)	2.97%
O=C(c1ccco1)N1CCN(C(=S)Nc2cc(F)cc(F)c2)CC1	-7.48%
O=C(c1cccc(F)c1)N1CCN(c2ccc([N+](=O)[O-])c3cccnc23)CC1	12.4%
Cc1cc(OCc2ccc(C(=O)Nc3ccc(C(=O)O)cc3)o2)ccc1Cl	2%
C=CCn1c(N)cc(=O)nc1SCC(=O)Nc1cccc2ccccc12	-2.98%
O=C(O[C@@H]1[C@H](Cc2ccccc2)NS(=O)(=O)[C@H]2C[C@@H]3C=C[C@]12O3)c1ccccc1Br	-4.49%
Cc1cccc(N(C(=O)Cc2cccs2)C(C(=O)NC2CCCC2)c2ccsc2)c1 (stereo not given)	18.7% (active)
CCS(=O)(=O)c1ccc(-c2cccc(NC(=O)c3ccc(Br)o3)c2)nn1	9.7%

SMILES	inhibition
COc1ccc2oc(N)nc2c1	1.17%
Cc1cc(S(=O)(=O)NC2CCCC2)ccc1-n1cnnn1	-17.6%
COc1cccc(-n2c(=S)sc3c(=O)n(-c4ccccc4OC)c(SCC4OCCO4)nc32)c1	-13.4%
CN(CCCC(=O)Nc1nccs1)S(=O)(=O)c1ccc(Cl)cc1	-8.75%
CCN(CC(=O)Nc1c(F)cccc1F)C(=O)c1ccc(-c2ccc(C(C)=O)cc2)o1	1.58%
COc1ccc(NC(=O)C2COc3ccccc3O2)cc1 (stereo not given)	1.47%
N#CC1(Nc2ccc(-c3ccc(Cl)cc3)cc2)CCCC1	-2.12%
CCOC(=O)c1sc(N(Cc2ccccc2)C(=O)CN2C(=O)CN(C)C2=O)nc1C	-19.2%
COc1ccc(S(=O)(=O)NCC2CCCN(C(=O)c3occc3C)C2)cc1 (stereo not given)	-1.36%
CCn1c(O)c(N=NC2=NC(=O)CS2)c2cc(C)ccc21	3.93%
O=C(COC(=O)c1ccc(NS(=O)(=O)c2cccs2)cc1O)Nc1ccc(F)cc1	-3.11%
Cc1ccc(S(=O)(=O)N(CC(=O)Nc2cccc([N+](=O)[O-])c2)Cc2ccc(Cl)cc2)cc1	18.4% (active)
COC(=O)CN(c1cccc(C(C)=O)c1)S(C)(=O)=O	-2.17%
COc1ccc(NC(=O)CCC(=O)Nc2nnc(C3CCCCC3)s2)cc1	-6.36%
CC(C)(CNC(=O)c1ccc(Cl)c(S(=O)(=O)N2CCc3ccccc3C2)c1)N1CCOCC1	-11.2%
COc1ccc(C(CNC(=O)c2cc(S(=O)(=O)Nc3cccc(C)c3)ccc2C)N2CCCC2)cc1 (stereo not given)	-1.95%
Cc1ccc2c(c1)N(CC(=O)N1CCC(O)CC1)C(=O)CO2	6.2%
CC(C)C[C@H]1CN=C(Nc2ccccc2)N1CC1CCCCC1	-2.92%
CCCCn1c(=O)c(C(C)=O)c(O)c2ccccc21	18.1% (active)
COC(=O)c1cccc(N(CC(=O)NCC2CCCO2)C(=O)CCC(=O)Nc2cc(C)on2)c1 (stereo not given)	17.2% (active)
COc1cc(C(=O)Nn2c(O)c(C3=c4ccccc4=NC3=O)sc2=S)ccc1O	-0.38%
